Shown is part of a subset that was picked to be rich in hits.
Tgondii IFNg – T. gondii growth inhibition with IFN-gamma, primary screen, cell-based; activity change, negative = inhibition, % (concentration not given with the values); actives 3.8% (n = 69,000); Toxoplasma gondii growth in IFN-gamma-treated host cells; hits give low values; in the data active means activity change below about -70%, passing the limit was not always enough;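 further: host cells are HeLa cells infected with Toxoplasma gondii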
Numbers stand for hits; n = inactive; ! = not confirmed by another sample.

SMILES	Tgondii IFNg
Cc1ccc(NC(=O)N2CCC(c3nc(C(=O)N4CCCC4)c(C)o3)CC2)c(C)c1	-77
Cc1nc(C)c(C(=O)N2CCC(c3nc(-c4ccncc4)cc(=O)[nH]3)C2)s1 (stereo not drawn)	n
O=C1COC2(CCN(c3ncc(F)cn3)CC2)CN1c1ccsc1	n
COc1ccccc1CNC(=O)c1cc2cc(S(=O)(=O)N(C)C)ccc2n1Cc1ccncc1	n
CCCC(=O)Nc1ccc2c(c1)C(=O)N(C)[C@H]1CC[C@H](CC(=O)NCc3cccc(F)c3)O[C@H]1CO2	n
COC(=O)c1ccc(NC(=O)N2CCC3(CC2)Nc2cc(F)ccc2-n2cccc23)cc1	n
COc1cc2c(cc1OC)C(c1c(-c3ccccc3)noc1C)=NCC2	n
Cc1c(C(=O)N2CCC(C)CC2)oc2ccc3c(c12)C(O)CC1(CCCCC1)O3 (stereo not drawn)	-99.9
Cc1ccc(S(=O)(=O)Nc2cncc(C(=O)N3CCOCC3)c2)cc1	n
COc1ccc(CN2CC3(COC(C(=O)N4CCCC4)C3)c3ccccc32)cc1 (stereo not drawn)	-79
COc1ccc(-c2cc(=O)c3ccc(O)cc3o2)cc1	n
Cc1nc(CN)cc(N(C)Cc2nonc2C)n1	n
CCn1cnc2cc(NC(=O)c3cc(Cn4nc(C)cc4C)nc4ccccc34)ccc21	n
COc1ccc(CCNC(=O)C2CCN(S(C)(=O)=O)CC2)cc1	n
CCO[C@@H]1CO[C@@]2(CCCN(C(=O)COc3ccccc3OC)C2)C1	n
Cc1ccc(NC2=CC(=O)c3sc(C)nc3C2=O)cc1	-76
COc1cccc(-c2nc3c(s2)CN(S(=O)(=O)c2ccc(OC)c(OC)c2)CC3)c1	n
O=c1oc2ccccc2cc1-c1csc(-c2ccccc2Cl)n1	n
CC(C)CN1C(=O)CCc2cc(NS(=O)(=O)c3ccccc3F)ccc21	n
Cc1cc(NC(=O)C(=O)N(C)Cc2cnn(-c3ccccc3C)c2)no1	n
Cc1nonc1C1CCCN1C(=O)c1cn(-c2ccccc2)nn1 (stereo not drawn)	n
Cc1c(Cl)cccc1S(=O)(=O)N1CCc2nc(-c3ccccc3)sc2C1	-83
Cc1ccccc1-n1nnc(C(=O)NCc2nnc(-c3ccccc3)o2)c1C	n
Cc1ccsc1C(=O)N1Cc2ccnn2CC(COCC2CC2)C1 (stereo not drawn)	n
Cc1ncc2c(n1)[C@]1(C)CCCN(C(=O)c3cscn3)C1CC2 (stereo partly drawn)	n
SMILES	Tgondii IFNg
COc1cccc(-c2nc3c(s2)CN(S(=O)(=O)c2ccc(Cl)cc2)CC3)c1	n
CC1CCN(c2ccc(C(C)NC(=O)CCc3nc4ccccc4oc3=O)cc2)CC1 (stereo not drawn)	n
OC[C@H]1O[C@@H](n2cnc3c(NC4CCCC4)nc(Cl)nc32)[C@H](O)[C@@H]1O	n
Cc1ccc(-c2cnc3ccccc3n2)cc1NC(=O)c1ccc(Br)o1	n
NC(=O)CCn1cc(-c2c(-c3ccccc3)ncn2CCO)c2ccccc21	n
COC(=O)C[C@H]1CC[C@@H]2[C@H](COC[C@H](O)CN2S(=O)(=O)c2cn(C)cn2)O1	n
C[C@H]1CN([C@@H](C)CO)C(=O)CCCn2nncc2CO[C@H]1CN(C)Cc1cccc(C(F)(F)F)c1	-106
Cc1ccc(-n2ncc3c(-n4nc(C)cc4NC(=O)CCC4CCCC4)ncnc32)c(C)c1	n
Cc1nc(OCC(=O)Nc2ccc(Cl)c(C(F)(F)F)c2)c2ccccc2n1	n
Clc1nnc(N2CCCCC2)c2ccccc12	-88
Cc1cc(C#N)cc(C)c1Oc1nc(Nc2ccc(C#N)cc2)nc(N)c1Br	-85.6
Cc1ccccc1CNC(=O)c1cc2cc(S(=O)(=O)N(C)C)ccc2n1Cc1ccncc1	n
Cc1oc(-c2ccc(C(=O)NCC3CCCO3)cc2)nc1CN1CCN(c2ccccc2)CC1 (stereo not drawn)	n
COc1ccc(-c2ccc([C@H]3[C@H](CO)N4C(=O)CN(Cc5ccccc5)C[C@@H]34)cc2)cc1	n
Cc1ccnc(NC(=O)Cn2ccc3ccc(-c4nnc(C)o4)cc32)c1	n
CSCc1nc(CNC(=O)C2CCOC2)cs1 (stereo not drawn)	n
COc1ccc(-c2nc3c(s2)CN(S(=O)(=O)c2cccc(C)c2)CC3)cc1OC	-89
CC(C)COCc1cncc2c1CCN(C(=O)c1cscn1)C2	n
COCC12CCCOC1CCN(C(=O)c1ccc3c(c1)OCO3)C2 (stereo not drawn)	n
COc1cccc(-c2nc3c(s2)CN(S(=O)(=O)c2cc(C)ccc2C)CC3)c1	-102
CC(C)NC(=O)N1Cc2cc(C(=O)NC3Cc4ccccc4C3)nc(-c3cccc(-c4cccnc4)c3)c2[C@H]1CCO	n
COc1ccc(F)c(-c2cnc(-n3cnnc3)cc2C)c1	-81
CCO[C@@H]1CC[C@@H]2[C@H]1OCCN2C(=O)Cc1ccc2c(c1)OCO2	n
CCn1c(=O)/c(=C2/Sc3ccc(OC)cc3N2C)s/c1=C1/C(=O)N(C)C(=S)N1C	-77.8
COc1ccccc1CN1[C@@H](CO)[C@@H]2c3ccccc3N(C(=O)C3CCOCC3)C[C@@H]21	n
SMILES	Tgondii IFNg
CO[C@H]1CN(C(=O)c2ccccc2Oc2ccccc2)CC[C@H]1N	n
Cc1ccc(NC(=O)NCC(c2cccnc2)c2cn(C)c3ccccc23)cc1Cl (stereo not drawn)	n
CCOc1ccc2[nH]c(=O)c(CN3CCCCC3c3nc(C)no3)cc2c1 (stereo not drawn)	n
CCCCOc1ccc(CNC(=O)Cn2ncc3c(N4CCCCCC4)ncnc32)cc1	-99
Cc1ccc(C2=NC3(CCN(CC(=O)Nc4ccc(F)cc4F)CC3)NC2=O)cc1C	n
CCN1c2cc(C)ccc2-n2cccc2C12CCNCC2	n
Cc1nc2ccccc2c(=O)n1CC(=O)NCC(c1cccnc1)N1CCOCC1 (stereo not drawn)	n
O=C1CC2C(CCN2S(=O)(=O)c2ccccc2)N1CC1CC1 (stereo not drawn)	n
CC(C)(C(N)=O)c1ccc(-c2cc(N)nc3[nH]ccc23)cc1	n
O=C(Cn1ncc2c(N3CCN(c4ccccn4)CC3)ncnc21)Nc1ccc(F)c(Cl)c1	n
CCCOC1CCCN(Cc2cc3cc(OC)ccc3[nH]c2=O)C1 (stereo not drawn)	n
Nc1[nH]nc2nnc(-c3c(-c4ccccc4)nn4ccccc34)cc12	n
Cn1cc(NC(=O)CN2CCCC2c2ccc(F)cc2)cn1 (stereo not drawn)	n
COc1ccc(-c2nn3c(Cn4nnc5ccccc54)nnc3s2)cc1	n
CCOc1ccc(C(=O)Nc2ccc3c(c2)CCC(=O)N3CC(C)C)cc1	-82
CC(=O)N1C(C(=O)O)Cc2c([nH]c3ccccc23)C1C (stereo not drawn)	n
O=S(=O)(c1ccc(Cl)cc1)N1CCc2nc(-c3ccccc3)sc2C1	n
CC(C)(C)c1ccc(C(O)CCCN2CCC(C(O)(c3ccccc3)c3ccccc3)CC2)cc1 (stereo not drawn)	-91!
CC1=C(C(=O)NCc2ccccc2Br)C2(CCN(Cc3ccccc3)CC2)OC1=O	n
FC(F)(F)c1ccc(-c2nnc(COc3ccccc3Cl)o2)cc1	n
CO[C@@H]1CN(C)C(=O)c2cc(NS(C)(=O)=O)ccc2OC[C@H](C)N(Cc2cncnc2)C[C@H]1C	n
O=C(NC(C(=O)c1ccccc1)n1c(=O)cc[nH]c1=S)c1ccccc1 (stereo not drawn)	n
COc1ccccc1NC(=O)CCCCCN1C(=O)c2cccc3cccc(c23)C1=O	n
O=C(Cc1cccnc1)N1CC(=O)N2[C@@H](CO)[C@H](c3ccc(C#CC4CCCCC4)cc3)[C@@H]2C1	n
COc1ccc(S(=O)(=O)Nc2ccc3c(c2)C(=O)N([C@@H](C)CO)C[C@@H](C)[C@H](CN(C)S(=O)(=O)c2ccc(Cl)cc2)OCCCC[C@@H](C)O3)cc1	n
Cc1nc(-c2cnccn2)sc1C(=O)Nc1ccc(N2CCOCC2)cc1	n

Screens: PubChem, Broad Institute
